This passage reports activity change results from PubChem BioAssay AID743279 (National Center for Advancing Translational Sciences (NCATS), 2014).

The campaign covered roughly 360,000 compounds. About 17,000 (4.7%) were called active. Not shown: some 5% with an inconclusive outcome. The sample as a whole holds a higher share of actives than the screen did. Values without a mark were called inactive. No stated cut-off is given here; in the data, active means activity change below about -50%; inconclusive means mostly about -30% to -49%; inactive means weaker than that.
On the % scale 0 is the no-effect control and ±100 the full control effect.

This assay can be described thus: qHTS for Inhibitors of Inflammasome Signaling: IL-1-beta AlphaLISA Primary Screen. The following applies: THP-1 LPS/ATP IL-1B secretion, 16 h; at 57.5 µM, active compounds read low. The text has this: Inflammasomes are a set of intracellular multi-protein complexes that enable autocatalytic activation of inflammatory caspases and drive the innate immune response to counter harmful agents. […] A qHTS assay, based on AlphaLISA technology, was developed to screen the Molecular Libraries Small Molecule Repository (MLSMR) to look for novel inflammasome inhibitors. The assay detects IL-1B using AlphaLISA anti-IL-1B acceptor and donor beads. A decreased emission signal, indicating reduced IL-1B secretion, is the desired outcome for this assay. NIH Chemical Genomics Center [NCGC] NIH Molecular Libraries Probe Centers Network [MLPCN] MLPCN Grant: MH095513 Assay Provider: Shyam Biswal Ph.D., Johns Hopkins University Immunity. 2012 Jul 27;37(1):85-95. PMID: 22819042 [2] Curr Pharm Des. 2012;18(16):2320-8. PMID: 22390695
Three microliters containing 3000 THP-1 cells were dispensed into the wells of solid, white, tissue culture treated Greiner 1,536-well plates. Library compounds and positive control, Glyburide, were pin-transferred (23 nL) by a Kalypsys pin-tool equipped with a 1,536-pin array, resulting in final compound concentration ranges of 2.5 nM to 57.5 uM. After 1 hr of cell culture incubation (37 °C, 5% CO2), 1 microL of 1 microg/mL lipopolysaccharide (250 ng/mL, final) and 5 mM ATP (1.25 mM, final) were added to stimulate the cells. After 16 hr of cell culture incubation with the compounds, 1.5 uL of anti-IL-1B acceptor beads (6 ug/mL, final) and biotinylated antibody (0.6 nM, final) were added to the plate, followed by a 1 hr incubation at ambient temperature. To detect the secreted IL-1B, 1.5 uL of AlphaLISA SA-Donor beads (24 ug/mL, final) were added, followed by 30 min of incubation in the dark at ambient temperature. The AlphaLISA signal was read by a PerkinElmer EnVision plate reader with an ultrasensitive luminescence detector and 1536 Plate HTS AlphaScreen aperture (excitation of 680nm and emission of 615nm).
For the compound `COc1ccc(OC)c(NC(=O)C2(C)CCN2C(=O)Cc2ccccc2)c1` (centres undefined), the activity change was -87.1% (active).
In the case of `CC(C)c1ccc(S(=O)(=O)N2CCN(C(=O)c3ccc(N4CCCC4)c([N+](=O)[O-])c3)CC2)cc1`, the activity change was -52% (active).
With `CCCCSc1nc2c(c(=O)n1CC)SC(C)C2` (centres undefined), the activity change was 25.4%.
The value for `CCOc1cc(-c2cc(-c3ccc(NC(C)=O)cc3)nc(N)c2C#N)ccc1O` was -53.1% (active); that for `NNc1cccc(C=Cc2ccccc2)cc1=O` was -13.4%; that for `Cc1ccc(-c2ccc(CN3C(C)C(=O)N(Cc4cn(CCC5OCCCO5)nn4)CCS3(=O)=O)cc2)cc1` (centres undefined) was -2.45%.
The value for `COc1ccc(C(=O)N2CCCCC2c2cc(C(=O)Nc3ccccc3)no2)cc1` (centres undefined) was -3.11%; that for `COc1ccc(C(=O)/C=C/c2cccnc2)c(OC)c1` was -96.6% (active).
The value for `O=C(NCCO)c1cccc(-c2cccc3nccn23)c1` was 81.9%; that for `CC(NC(=O)COC(=O)Cn1cc(C(F)(F)F)ccc1=O)c1ccccc1` (centres undefined) was -0.662%.
As for `Cc1ccccc1C(OCCN(C)C)C1CCCCC1` (centres undefined), the activity change is -55.7% (active).
The value for `CCOC(=O)c1cc2ccccc2n1CC(=O)c1ccccc1` was 28.5%.
`COc1ccc(OCC(O)CN(C)C(=O)C(C)Oc2ccccc2)cc1` (centres undefined): the activity change is -1.85%.
As for `c1cnc(N2CCN(c3ccc4ccccc4n3)CC2)nc1`, the figure is -50.1% (active); as for `COc1cccc(NC(=O)Nc2ccc(F)cc2)c1`, -27.3%; as for `COCCCNC(=O)/C(C#N)=C/c1c(N2CCCCCC2)nc2ccccn2c1=O`, -20.1%.
`COc1cc2c(cc1OC)CN(C(=O)c1ccc(S(=O)(=O)N3CCCCCC3)cc1)CC2`: the activity change was -4.82%.
Turning to `CCc1nc(Nc2ccc(NC(C)=O)cc2)c2oc3ccccc3c2n1`, the activity change was -1.52%.
For `O=C(Nc1cccc(F)c1)NC1CCCCCCC1`, the activity change is -92.1% (active).
Consider `O=C1C(=O)N(CC2COc3ccccc3O2)c2ccccc21` (centres undefined), for which the activity change is 11.2%.
The value for `COc1ccc(NC(=O)c2cccc(Cl)c2)c[n+]1[O-]` was -0.66%; that for `Cn1c(-c2ccccc2)c[n+]2c1CCCCC2` was -10.2%.
The value for `Cc1cc(C=O)c(C)n1-c1ccc(NC2CCCCC2)c([N+](=O)[O-])c1` was -93.9% (active).
The value for `Cc1cc(C)cc(NS(=O)(=O)Cc2ccccc2)c1` was -5.28%; that for `CCOc1ccc2[nH]c(C(=O)N/N=C/c3cccc(OC)c3OC)cc2c1` was 0%; that for `CSc1ccc(CN2C(=O)NC3(CCCCCC3)C2=O)cc1` was -60.4% (active).
As for `C=CCc1cc(C)ccc1OCCCn1ccnc1`, the activity change was -24.1%.
Consider `CS(=O)(=O)N(CC(=O)N1CCCCCC1)c1cccc(Cl)c1Cl`, for which the activity change was -9.4%.
As for `CCN(CC)S(=O)(=O)c1ccc(N2CCOCC2)c(NC(=O)C2COc3ccccc3O2)c1` (centres undefined), the figure is -0.208%; as for `O=Cc1cn(CCOc2ccc(F)cc2)c2ccccc12`, -5.47%.
As for `COc1cc(OC)c(C(=O)NC2CCCCCC2)cc1OC`, the figure is -59.1% (active).
As for `COc1ccc2sc(-c3ccc(N(C)C)cc3)c(C#CCO)c2c1`, the figure is -3.05%.
Take `COc1cc(CC(=O)Nc2nc(-c3ccc(F)c(F)c3)cs2)cc(OC)c1OC`: the activity change is -57% (active).
As for `C[C@H](NC(=O)CC[C@H]1O[C@@H](n2ccc(=O)[nH]c2=O)[C@H](O)[C@@H]1O)c1cccc2ccccc12`, the figure is 0%; as for `Cc1cc(=O)oc2cc(NC(=O)C3CC(=O)N(Cc4ccccc4)C3)ccc12` (centres undefined), 0%; as for `Cc1ccc(C(=O)NCCc2nnc(SCC(=O)Nc3cccc(C(=O)O)c3)n2C)cc1`, 3.07%.
As for `Cc1ccc(C)c(C(O)c2ncc(-c3cccc4ccccc34)[nH]2)c1` (centres undefined), the figure is 4.1%; as for `COc1ccc(-c2csc(NC3OC(=O)c4ccccc43)n2)cc1` (centres undefined), -77.8% (active).
In the case of `Cc1cccc(C(=O)Nc2ccc3c(c2)C(=O)N(CC(C)C)C3=O)c1`, the activity change was 0.513%.
As for `CC(C)(C)C(=O)N1CCC[C@@]1(CO)C(=O)O`, the figure is 1.41%; as for `COc1ccc(CN(C)C(=O)c2cc(-c3ccc(C)cc3C)nc3ccccc23)c(OC)c1OC`, -84.9% (active); as for `Cc1ccc(C(=O)Nc2c(-c3ccccc3)[nH][nH]c2=O)cc1`, 0%.
The value for `CCn1nc(C)c(/C=N/NC(=O)Cc2ccc(Cl)cc2)c1C` was 14.8%; that for `COc1ccc(NC(=O)COC(=O)C2COc3ccccc3O2)cc1` (centres undefined) was 8.76%.
With `CCOC(=O)[C@H]1[C@H]2COc3ccc(Br)cc3[C@@H]2N2C(=O)CN(C)C(=O)[C@@]12C`, the activity change was 19.3%.
As for `CCOCCCNC(=O)C1(O)c2cc(Br)ccc2NC(=O)N1c1ccc(C)c(C)c1` (centres undefined), the activity change was 29.6%.
Regarding `CN(CC(=O)Nc1cccc(F)c1)C(=O)CC1CCCC1`, the activity change was 0.0851%.
As for `FC(F)Oc1ccccc1NC(=S)Nc1cccc(Cl)c1Cl`, the figure is 23.7%.
The value for `CCNC(=S)Nc1ccc2c(c1)c(=O)n(C)n2Cc1ccc(Cl)cc1` was -17.7%.
The value for `COc1cccc(NC(=O)CN(C)C(=O)c2cc(Cl)nc3ccccc23)c1` was 17.2%.
Take `CC(C)(C)NCC(O)COc1cccc2[nH]c(=O)[nH]c12` (centres undefined): the activity change is 4.98%.
The value for `Cc1ccc(S(=O)(=O)NNC(=O)/C=C/c2cccc(F)c2)cc1` was -11.4%.
In the case of `Cc1cccc(C(=O)N2CCc3c([nH]c4ccccc34)C2CC(C)C)n1` (centres undefined), the activity change was 7.12%.
The value for `CCOc1cc(/C=C2\C(=N)N3N=C(C)SC3=NC2=O)ccc1OCCOc1ccccc1` was 4.36%.
As for `COc1ccc2nc(N3CCN(C(=O)c4ccc([N+](=O)[O-])o4)CC3)sc2c1`, the figure is -88% (active); as for `COc1ccccc1-c1cc2nc(NCc3cccc(Cl)c3)ccn2n1`, -19.9%.
The value for `Cc1noc(C)c1S(=O)(=O)N(C)C[C@H]1Oc2c(NC(=O)Nc3ccc4c(c3)OCO4)cccc2C(=O)N([C@H](C)CO)C[C@@H]1C` was 5.23%; that for `O=C(CCCN1C(=O)C(c2ccccc2)Oc2cccnc21)Nc1ccccc1Br` (centres undefined) was -9.67%; that for `CC(C)(C)C(=O)Nc1cccc(-c2ccc[nH]2)n1` was -1.09%.
With `COc1ccc(-c2nnc(SCC(=O)c3ccco3)n2-c2ccccc2)cc1`, the activity change is -3.17%.
Turning to `COc1ccc(-c2oc(/N=C/N3CCCC3)c(C#N)c2-c2ccc(OC)cc2)cc1`, the activity change is -12.8%.
As for `COc1cccc2sc(N(CCCN(C)C)C(=O)C(c3ccccc3)c3ccccc3)nc12`, the figure is -104% (active); as for `Cc1cc(C)n2c(Nc3c(C)cccc3C)c(CCc3ccccc3)nc2n1`, 0%.
As to `Cc1ccc(-c2c(C)n([O-])c3c([n+]2=O)CCC3)cc1`, the activity change was 12.3%.
The value for `Cc1cc(C(=O)COc2ccccc2Cl)c(C)n1C1CC1` was 0%; that for `Cc1nn(CCOc2ccccc2)c(=O)n1-c1ccccc1F` was -5.73%; that for `CC(C)(O)C(=O)NN(C(=O)c1ccccc1)c1cccc(Br)c1` was -15.5%.
The value for `CCOc1cc(/C=C2\SC(N3CCCC(C)C3)=NC2=O)ccc1O` (centres undefined) was -57.3% (active); that for `CCCCCCSc1ccc(-c2nc3ccc(Cl)cn3c2NCc2ccccc2)cc1` was -8.09%.
The value for `Cc1ccn(-c2cccc(-n3ccc(C)n3)n2)n1` was 25.2%; that for `S=C(Nc1ccccc1)Nc1ccc2ccccc2c1` was -11.8%.
Regarding `CCC(=O)Nc1ccc2c(c1)nc(CCN1CCN(c3ccccn3)CC1)n2C`, the activity change was -3.98%.
The value for `CCN(CC)C(=O)C1=C(C)N(Cc2ccccc2)C(=O)C(CC(=O)NC(c2ccccc2)c2ccccc2)C1` (centres undefined) was -15.6%; that for `COc1ccc(Cn2c(C)c(C)c(C#N)c2NC(=O)Nc2ccc(F)cc2)cc1` was 31.5%.
As for `COc1ccc(NS(=O)(=O)c2ccc(O)c(C(=O)OCC(=O)NC3CCCCC3)c2)cc1`, the figure is 40.3%; as for `CN(C)CCCN1C(=O)CSC1c1ccc([N+](=O)[O-])cc1` (centres undefined), 36.5%.
As for `O=C(NCCc1ccc(Cl)cc1)c1cccc(N2CCCC2=O)c1`, the figure is -5.88%; as for `O=C(CSc1ccc([N+](=O)[O-])cn1)Nc1ccc(N2CCOCC2)c(Cl)c1`, -12.5%; as for `Oc1ccccc1N1CCN(c2ncnc3sc(-c4ccccc4)cc23)CC1`, -28.1%.
On to `Cn1nc(C(F)(F)F)c(C(=O)Nc2cccc(C(F)(F)F)c2)c1SCc1ccc(Cl)cc1`, for which the activity change was -81.8% (active).
The value for `O=C(CSc1nnc(-c2ccncc2)n1-c1ccc(Cl)cc1)Nc1ccc(C(=O)O)cc1` was 8.71%; that for `CC(C)(C)c1nnc2sc(SCC(O)=C(C#N)c3nc4ccccc4[nH]3)nn2c1=O` was 20.2%.
As for `O=C(CNC(=O)c1cc(S(=O)(=O)N2CCOCC2)ccc1N1CCCC1)Nc1ccc(F)c(F)c1`, the figure is -54% (active); as for `Cc1cccc(CN2CCN(C3CN(Cc4cn(Cc5ccccc5F)nn4)S(=O)(=O)C3)CC2)c1` (centres undefined), 4.26%; as for `CC(=O)NC(C)(C)C1CC=C(C)/C(=N\O)C1` (centres undefined), 3.35%.
The value for `Cn1c(CCNS(=O)(=O)c2ccc(F)cc2)nnc1SCc1cccnc1` was 22.3%.
On to `Cc1ccc(-n2nc(C)c(/C=N/NC(=O)c3cccs3)c2Cl)cc1`, for which the activity change is -8.79%.
Turning to `Cc1cc(C(=O)NC2CCN(Cc3ccccc3)CC2)n[nH]1`, the activity change is -8.74%.
On to `COc1ccc(-c2ccc(CN3C(CC(C)C)C(=O)N(Cc4cn(CC5CCCCC5)nn4)CCS3(=O)=O)cc2)cn1` (centres undefined), for which the activity change is -12.3%.
